Assay outcomes deposited in PubChem by The Scripps Research Institute Molecular Screening Center.
PREPL inh – human PREPL enzyme inhibition; Q4J6C6; recombinant PREPL, fluorescence polarization activity-based probe; inhibition, % at 5.96 µM; hit rate 0.68% among 320,000; AID 2751; in the data active means inhibition above about 43%;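 further: 0% = enzyme with DMSO and 100% = wells lacking enzyme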
LYPLA1 counter – blocks human lysophospholipase 1, a PME1 counter-screen | AID 2174 | inhibition, % at 5.9 µM | recombinant LYPLA1, FP-Rh probe fluorescence polarization | hit rate 0.16% among 320,000 | O75608;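 active means inhibition above the mean of all tested compounds plus 3 SD, set per campaign, cut at about 14% in these data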;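 further: inhibitors block serine hydrolase probe labeling of LYPLA1 so polarization falls; 0% = enzyme with DMSO and 100% = wells lacking LYPLA1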
GSTO1 counter – GSTO1 inhibition, counter-screen for RBBP9 inhibitors. hit rate 1.1% among 300,000. recombinant GSTO1, activity-based probe fluorescence polarization. P78417. inhibition, % at 5.96 µM;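 active means inhibition above the campaign mean inhibition plus 3 SD, cut at about 35% in these data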;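 further: 0% = GSTO1-1 with DMSO and 100% = wells lacking GSTO1-1 enzyme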
LYPLA2 inh – blocks human lysophospholipase 2, a PME1 counter-screen | AID 2177 | recombinant LYPLA2, FP-Rh probe fluorescence polarization | O95372 | hit rate 0.38% among 320,000 | inhibition, % at 5.9 µM;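 active means inhibition above the screen-wide mean plus 3 SD, limit set per campaign, cut at about 26% in these data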;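 further: 0% = LYPLA2 with DMSO and 100% = wells lacking LYPLA2 enzyme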
Target sequence (O95372 whole entry, looked up): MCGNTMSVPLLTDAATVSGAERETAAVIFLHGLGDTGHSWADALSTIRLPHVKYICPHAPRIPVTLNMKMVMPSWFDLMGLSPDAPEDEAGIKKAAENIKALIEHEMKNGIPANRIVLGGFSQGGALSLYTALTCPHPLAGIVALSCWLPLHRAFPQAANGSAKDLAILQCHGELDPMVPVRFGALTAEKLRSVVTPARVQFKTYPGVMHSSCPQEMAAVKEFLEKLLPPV
PME-1 inh – PME-1 (human) inhibition | recombinant PME-1, FP-Rh probe fluorescence polarization | inhibition, % at 5.9 µM | hit rate 0.53% among 320,000 | AID 2130;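 active means inhibition above the campaign mean of all compounds plus 3 SD, cut at about 26% in these data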;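 further: competitive labeling of PME-1 active site by serine hydrolase directed probe; 0% = PME-1 with DMSO and 100% = wells lacking PME-1 enzyme; inhibitors block probe labeling so polarization falls and inhibition rises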
Target sequence (Q9Y570 whole entry, looked up): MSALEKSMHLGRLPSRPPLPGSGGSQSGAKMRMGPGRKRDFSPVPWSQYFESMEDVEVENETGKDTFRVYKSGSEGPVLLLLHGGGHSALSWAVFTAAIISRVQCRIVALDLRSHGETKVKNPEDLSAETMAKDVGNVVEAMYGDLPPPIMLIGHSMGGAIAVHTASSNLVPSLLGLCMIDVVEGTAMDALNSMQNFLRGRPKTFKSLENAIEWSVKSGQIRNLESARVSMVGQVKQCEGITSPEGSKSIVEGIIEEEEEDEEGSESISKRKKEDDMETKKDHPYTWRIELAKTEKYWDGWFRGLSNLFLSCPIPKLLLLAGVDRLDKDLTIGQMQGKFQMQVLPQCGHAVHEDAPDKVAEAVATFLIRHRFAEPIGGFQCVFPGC
Fam108B inh – counter-screen for RBBP9 inhibitors: inhibitors of mouse Fam108B | hit rate 0.33% among 300,000 | inhibition, % at 9.51 µM | recombinant Fam108B, FP-Rh probe fluorescence polarization;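 active means inhibition above the screen mean inhibition plus 3 SD, computed separately per campaign, cut at about 18% in these data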;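 further: inhibitors lower polarization as less probe binds the enzyme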
Fam108b inh conf – confirmation of mouse Fam108b serine hydrolase inhibitors; shares compounds with Fam108B inh; hit rate 44% among 930; recombinant Fam108b, FP-Rh probe fluorescence polarization; inhibition, % at 9.51 µM; AID 1978;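 active means inhibition above a limit from the primary screen, the mean over all compounds plus 3 SD, cut at about 19% in these data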;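 further: 0% = median of active Fam108b wells and 100% = catalytically dead S170A mutant; inhibitors free the probe so polarization falls as inhibition rises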
Fam108b inh – inhibits mouse Fam108b in gel-based ABPP | inhibition, % at 20 µM | shares compounds with Fam108B inh | hit rate 44% among 260 | AID 588649 | recombinant Fam108b, fluorophosphonate probe; in the data active means inhibition above about 40%
GSTO1 confirm – GSTO1 (human) inhibition, confirmation; recombinant GSTO1, probe fluorescence polarization; shares compounds with GSTO1 counter; hit rate 54% among 2,400; inhibition, % at 5.96 µM;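 active means inhibition above the primary screen's cutoff, its mean inhibition plus 3 SD, cut at about 35% in these data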;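 further: loss of polarization as inhibitors block binding of rhodamine sulfonate ester activity probe; 0% = GSTO1 with DMSO and 100% = wells lacking GSTO1 enzyme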
An asterisk follows results filed as active; i = inactive; nt = no result given. Only some compounds are listed: those with a hit (about 1.9% of all), similar ones and a draw of the others.

SMILES	PREPL inh	LYPLA1 counter	GSTO1 counter	LYPLA2 inh	PME-1 inh	Fam108B inh	Fam108b inh conf	GSTO1 confirm	others
CCCC[n+]1ccn(-c2nc3ccccc3nc2[N-]S(=O)(=O)c2ccc(Cl)cc2)c1	-6	-2	1	-6	3	0	nt	nt
Cc1cccc(NC(=O)c2nc[nH]c2C(=O)NCCCCNC(=O)c2[nH]cnc2C(=O)Nc2cccc(C)c2)c1	-8	nt	nt	nt	nt	nt	nt	nt
COc1ccccc1CNC(=O)CN(C)CC(=O)Nc1ccc(F)c(F)c1F	3	nt	nt	nt	nt	nt	nt	nt
N#Cc1c(N2CCCC(O)C2)nc(N)c2c(N)nc3c(c12)CC(=O)N3C12CC3CC(CC(C3)C1)C2 (stereo not given)	23	-3	79*	0	11	19*	17	88*
CN1CCN(S(=O)(=O)c2ccc(Nc3cccc(Cl)c3)c([N+](=O)[O-])c2)CC1	16	5	nt	10	1	nt	nt	nt
O=C(O)CCNc1cc(N2CCN(C(=O)c3ccco3)CC2)c2noc3c2c1C(=O)c1ccccc1-3	38	3	63*	0	-9	38*	11	75*
Cc1ccc(C2Nc3cccc4cccc(c34)N2)s1	9	-8	44*	2	12	29*	13	11
CNc1ccc(Br)cc(C(=O)/C=C/c2ccc3c(c2)OCO3)c1=O	11	5	55*	11	3	18*	6	16
COC(=O)c1ccccc1NC1=C/C(=N\S(=O)(=O)c2ccc(C(=O)O)cc2)c2ccccc2C1=O	22	13	86*	26*	21	57*	72*	85*	Fam108b inh=15
COc1ccc2nc(-c3ccccc3)[nH]c2c1	1	0	-8	-1	-1	-1	nt	nt
Nc1c(C(=O)NC2CC2)sc2nc3c(c(-c4ccco4)c12)CC/C3=C/c1ccco1	34	-9	62*	2	10	33*	14	37*
O=C1CC2(CCN(C(=O)c3ccc(Br)cc3)CC2)Oc2ccccc21	7	-5	4	-2	-3	-2	nt	nt
Cc1ccsc1C(=O)OCC(=O)NCc1ccccc1	0	nt	nt	nt	nt	nt	nt	nt
C=CCn1c(N2CCN(c3ccc(OC)cc3)CC2)nc2c1c(=O)n(C)c(=O)n2C	43	-2	17	0	-8	2	nt	nt
Cc1ccccc1Nc1cc2ccccc2c(=O)[nH]1	6	1	74*	6	16	21*	19*	45*
Cc1ccc(S(=O)(=O)/N=C2/C=C(Sc3ncn[nH]3)C(=O)c3ccccc32)c(C)c1	12	1	91*	31*	36*	60*	34*	93*
Cc1[nH]n(-c2ccccc2)c(=O)c1N=Nc1c(O)cc(S(=O)(=O)N(C)C)c2ccccc12	10	-1	47*	6	54*	75*	89*	71*	Fam108b inh=0
O=C1C(Cl)=C(Nc2ccc3cn[nH]c3c2)C(=O)c2ccccc21	36	0	83*	15	29*	20*	31*	90*	Fam108b inh=70*
O=C1C(Nc2ccccc2)=C/C(=N/S(=O)(=O)c2cccs2)c2ccccc21	30	-4	84*	1	32*	36*	57*	95*
O=C(Nc1nc(-c2ccco2)c(-c2ccco2)s1)c1cnccn1	18	-3	45*	-4	-3	25*	5	10
CN1/C(=C\C=C2/SC(=S)NC2=O)C(C)(C)c2ccccc21	i	-217	-231	-405	-351	-389	nt	nt
Cc1ccc(NC(=O)C[n+]2ccn(C3=C([O-])c4ccccc4C3=O)c2)cc1	35	0	-1	6	3	2	nt	nt
Cc1cc(CN(C)C(=O)c2cc(COc3ccc(C)c(C)c3)on2)on1	8	1	4	-1	0	4	nt	nt
C=Cc1c(C)c2cc3[nH]c(cc4nc(cc5nc(cc1[nH]2)C(C)=C5CCC(=O)O)C(CCC(=O)O)=C4C)c(C)c3C=C	40	14	89*	17	-4	46*	44*	82*	Fam108b inh=0
CCc1ccc(S(=O)(=O)/N=C2\C=C(Nc3ccc(C(=O)O)cc3)C(=O)c3ccccc32)cc1	41	10	94*	18	30*	58*	74*	91*	Fam108b inh=0
SMILES	PREPL inh	LYPLA1 counter	GSTO1 counter	LYPLA2 inh	PME-1 inh	Fam108B inh	Fam108b inh conf	GSTO1 confirm	others
CC(C(=O)O)N1C(=O)/C(=C/C=C/c2ccco2)SC1=S (stereo not given)	12	-6	64*	-6	-22	30*	14	30
COc1ccc(Cl)cc1NC(=O)CN1CCC(NC(=O)C2CC2)CC1	4	-3	6	-5	-6	-3	nt	nt
O=C(O)c1cccc(NC(=O)c2ccc3c(c2)C(=O)N(c2cccc([N+](=O)[O-])c2)C3=O)c1	1	0	-7	24	6	2	nt	nt
CCOc1cc(/C=N/NC(=O)c2ccccn2)ccc1OC(=O)c1cccs1	23	-7	-4	-2	-1	-6	nt	nt
O=C1C=C(Nc2ccccc2C(=O)O)c2ccccc2C1=O	12	1	75*	5	4	21*	36*	88*	Fam108b inh=0
Oc1c(Br)cc(Br)cc1CNc1cccc2cccnc12	14	-1	67*	14	25	36*	14	92*
C/C(=C\C(=O)c1cccnc1)Nc1ccc(O)cc1	81*	2	38*	9	-16	48*	-3	3
COc1ccc(-c2oc3c(OC)c(OC)c(OC)c(O)c3c(=O)c2OC)cc1OC	32	-5	5	2	4	1	nt	nt
Cc1nn(-c2cc(N3CCCCC3)ccc2N)c(=O)c2ccccc12	14	2	8	6	-3	1	nt	nt
Cc1c(C(=O)NCCC2=CCCCC2)oc2ccc(S(=O)(=O)N3CCOCC3)cc12	-4	8	-12	9	3	-1	nt	nt
CC(=O)Nc1ccc(OCC(O)Cn2nc(C)c(Br)c2C)cc1 (stereo not given)	15	4	6	12	5	3	nt	nt
CCOC(=O)c1cc(C)n(CCc2ccccc2)c1C	2	1	6	0	4	6	nt	nt
CCC1(C)NC(=O)N(CC(=O)NCC(=O)Nc2c(C)cc(C)cc2C)C1=O (stereo not given)	25	0	nt	2	5	nt	nt	nt
CCNC(=O)N1C(CC(=O)OCC)C(=O)NC2CCCCC21 (stereo not given)	4	3	-7	0	-2	1	nt	nt
Cc1c(OC(C)C(=O)NCC2CCC(C(=O)O)CC2)ccc2c(-c3ccccc3)cc(=O)oc12 (stereo not given)	-1	1	-12	2	3	-4	nt	nt
CC(C)=CCC1=C(OCC(=O)O)C(=O)c2ccccc2C1=O	13	2	89*	8	21	23*	12	85*
Cc1cc(C(=O)O)ccc1-n1c(C)ccc1C	5	1	46*	-3	-18	24*	14	20
